We go through 22 compounds from PubChem BioAssay (Tox21).

SMILES strings stand for the structures. Inconclusive results are not listed. Entries that show only a call come without a potency. The source made the active and inactive calls. Calls come from the whole dose curve; as a rule, active = well fitted cell-killing curve with a large enough effect in the repeat runs; inconclusive = weak or mixed curves, or effect the other way; inactive = flat fitted curve, though single readings scatter.
Potency is the fitted concentration of half-maximal effect.

The assay can be described thus: qHTS assay to identify small molecule antagonists of the retinoid acid receptor (RAR) signaling pathway - cell viability counter screen (AID 1159551). Note: nearly all actives have a fitted effect of over 35% in size. Conditions: C3RL4 cells viability, ATP luminescence (CellTiter-Glo), 6 h; series mostly up to 92.4 µM. In a few lines:
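Following overnight attachment, C3RL4 reporter cells received DMSO-dissolved compounds and then retinol (1 uM final). Six hours later at 37 C, ATP content was measured by CellTiter-Glo luminescence.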
On the technique in general: In qHTS, concentration-response curves come from the screen itself.
Turning to `COc1ccc2c(c1OC)C(=O)O[C@@H]2[C@H]1c2cc3c(cc2CCN1C)OCO3`, the Potency result was “inactive”.
The result for `CC(Cc1ccc(OCC(=O)O)cc1)NCC(O)c1csc(C(F)(F)F)n1` (configuration not stated) reads “inactive”; that for `Nc1ccc(Cl)cc1C(=O)c1ccccc1F`, “inactive”.
To `O=c1c2ccccc2c(=O)c2c1cc(Cl)c1[nH]c3c([nH]c12)c(Cl)cc1c(=O)c2ccccc2c(=O)c13` belongs “inactive”; to `CCc1cccc(C)c1N(C(=O)CCl)[C@@H](C)COC`, “inactive”; to `COP(=O)(OC)O/C(=C\Cl)c1cc(Cl)c(Cl)cc1Cl`, “inactive”.
The result for `C=Cc1cccc(CCl)c1` reads “inactive”; that for `CNC(C)(C)Cc1ccccc1`, “inactive”; that for `CCC(C)Br` (configuration not stated), “inactive”.
For the compound `OCC(Br)CBr` (configuration not stated), the Potency entry is “inactive”.
For the compound `ClC1=C(Cl)[C@]2(Cl)[C@H]3[C@H]([C@@H]4C=C[C@H]3C4)[C@@]1(Cl)C2(Cl)Cl`, the Potency result was “inactive”.
Regarding `CCOP(=S)(OCC)SC(CCl)N1C(=O)c2ccccc2C1=O` (configuration not stated), the Potency result was “inactive”.
The result for `Oc1ccc(Cl)c(Cl)c1` reads “inactive”; that for `COC(=O)C(C)N(C(=O)c1ccco1)c1c(C)cccc1C` (configuration not stated), “inactive”.
Take `COP(=S)(NC(C)C)Oc1ccc(C)cc1[N+](=O)[O-]` (configuration not stated): the Potency result is “inactive”.
As to `Clc1ccc(C(Cl)(Cl)Cl)cc1Cl`, the Potency result is “inactive”.
The result for `Cc1ccc(C)c2ccccc12` reads “inactive”; that for `COc1cnc(OC)n2nc(NS(=O)(=O)c3c(OCC(F)F)cccc3C(F)(F)F)nc12`, “inactive”; that for `CC(O)C(=O)[O][Hg][c]1ccccc1` (configuration not stated), 13.7 µM (active).
As to `CCCCCON=O`, the Potency entry was “inactive”.
As for `CNC(=O)/C=C(\C)OP(=O)(OC)OC`, the Potency entry is “inactive”.
To `CC(C)N(C(=O)SC/C(Cl)=C/Cl)C(C)C` belongs “inactive”.
